JMJD2A Tudor inh = inhibitors of human JMJD2A Tudor domain; 390,000 compounds, 4.4% hits; O75164; Potency, µM (top dose mostly 114 µM), without a hit: top-dose activity change, negative = inhibition, actives largely listed as inhibitors; AID 504339; AlphaScreen JMJD2A-Tudor / H3K4me3 peptide binding; further: on the % scale 0 is the no-effect control and ±100 the full control effect; nearly all actives have a fitted effect of over 50% in size
HP1b chromo inh = inhibitors of HP1-beta chromodomain binding to methylated histone tails. P83916. AID 540317. 390,000 compounds, 0.56% hits. Potency, µM (top dose mostly 114 µM), for inactives: top-dose activity change, negative = inhibition, most hits filed as inhibitors. AlphaScreen HP1-beta / biotin-H3K9me3 peptide binding; further: nearly all actives have a fitted effect of over 70% in size
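HP1-beta protein (50 nM final) preincubated 30 min at room temperature with biotinylated H3(1-18)K9me3 peptide (50 nM) in PBS pH 7.4, 0.01% Tween-20, then compound added for 30 min. AlphaScreen streptavidin donor/nickel chelate acceptor beads (10 ug/mL final), 30 min dark, luminescence read.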
G9a inh = blocks human histone lysine methyltransferase G9a. Potency, µM (highest dose often 102 µM), inactives show at the highest dose activity, negative = inhibition, most hits filed as inhibitors. G9a H3K9 monomethylation, AlphaScreen, 2 h. 350,000 compounds, 8.8% hits. Q96KQ7; further: on the % scale 0 is the no-effect control and ±100 the full control effect; nearly all actives have a fitted effect of over 75% in size
Target sequence (Q96KQ7 913-1193 limits assumed): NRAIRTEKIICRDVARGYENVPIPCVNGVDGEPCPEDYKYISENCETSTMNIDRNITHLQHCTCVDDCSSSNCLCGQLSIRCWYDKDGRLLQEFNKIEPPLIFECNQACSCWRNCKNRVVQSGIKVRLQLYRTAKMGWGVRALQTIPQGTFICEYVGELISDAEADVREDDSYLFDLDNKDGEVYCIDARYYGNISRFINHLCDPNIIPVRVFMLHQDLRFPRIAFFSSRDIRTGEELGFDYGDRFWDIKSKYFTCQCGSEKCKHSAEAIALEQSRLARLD
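Methyltransferase reactions run at room temperature for 2 h (20 nM enzyme, 500 nM biotin-H3K9 peptide, 20 uM SAM) after a 15 min compound preincubation; product detected by AlphaScreen beads and anti-H3K9me1 antibody.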
PLK1 PBD inh = PLK1 (human) polo-box domain binding inhibition | P53350 | Plk1 PBD binding of FITC phosphopeptide, fluorescence polarization | Potency, µM, for the others: max response, negative = inhibition, actives largely listed as inhibitors | 360,000 compounds, 2.8% hits | AID 720504; further: series mostly up to about 57 µM; on the % scale 0 is the no-effect control and ±100 the full control effect; nearly all actives have a fitted effect of over 65% in size
BAZ2B block = inhibitors of human BAZ2B bromodomain; AID 504333; 360,000 compounds, 4.4% hits; AlphaScreen BAZ2B-H3K14Ac peptide displacement; Potency, µM (titrated, usually from 114 µM), without a hit: at the top dose activity change, negative = inhibition, hits mostly inhibitors; Q9UIF8; further: on the % scale 0 is the no-effect control and ±100 the full control effect; nearly all actives have a fitted effect of over 60% in size
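Compounds, titrated to a top concentration of 110 uM, were incubated 30 min at room temperature with preformed BAZ2B/acetyl-K14 H3 peptide complex (50 nM each). Proximity signal was measured by AlphaScreen after 20 min with beads.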
VDR inh = vitamin D3 receptor (human) inhibition; P11473; VDR-SRC2-3 peptide fluorescence polarization, 2 h; Potency, µM, without a hit: max response, negative = inhibition, usual class: inhibitors; 400,000 compounds, 0.93% hits; further: on the % scale 0 is the no-effect control and ±100 the full control effect
Target sequence (P11473 whole entry, looked up): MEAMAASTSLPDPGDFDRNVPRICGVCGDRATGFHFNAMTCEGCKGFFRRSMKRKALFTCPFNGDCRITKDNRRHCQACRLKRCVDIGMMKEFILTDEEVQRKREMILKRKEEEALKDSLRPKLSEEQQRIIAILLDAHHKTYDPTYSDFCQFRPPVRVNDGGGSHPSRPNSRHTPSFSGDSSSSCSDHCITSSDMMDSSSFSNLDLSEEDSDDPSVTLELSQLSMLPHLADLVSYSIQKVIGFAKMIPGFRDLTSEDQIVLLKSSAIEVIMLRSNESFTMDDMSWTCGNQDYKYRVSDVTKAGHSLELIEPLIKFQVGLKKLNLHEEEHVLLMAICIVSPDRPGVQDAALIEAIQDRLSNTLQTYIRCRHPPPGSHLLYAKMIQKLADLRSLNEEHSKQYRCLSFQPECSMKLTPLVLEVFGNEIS
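Reagent solutions, kept cold and dark, are dispensed first; compounds are then pinned in at 23 nl, plates briefly spun, and incubated 2 h at ambient temperature. Inhibition of VDR–SRC2-3 peptide binding is read by fluorescence polarization.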
Active calls of the source: *; u = inconclusive; x = no result shown; ! = a repeat was not active; [ ] = dose if it differs, or a comment. The list is not random: actives were taken first. Their share in the collection is about 11%. The call rests on the fitted dose curve; in most records, active means well fitted curve in the direction sought with a large enough effect; inconclusive means small, poorly fitted or top-dose-only effect, or another doubt; inactive means no such curve, though single readings can be large; an effect the other way counts as inactive or inconclusive. Potency means the concentration at half of the fitted maximal effect.

SMILES	JMJD2A Tudor inh	HP1b chromo inh	G9a inh	PLK1 PBD inh	BAZ2B block	VDR inh
COC(=O)N1CCC2(CC1)CN(C(=O)Nc1cccc(F)c1)C2	x	x	12%[12.7 µM]	x	x	0%
Cc1ccnc(NS(=O)(=O)c2ccc(NC(=O)C3COc4ccccc4O3)cc2)n1 (stereo not drawn)	18µM*	u	2%	7.5µM*	-22%	u
CCOC(=O)c1ccc(NC(=O)c2nccnc2C(=O)O)cc1	40µM*	15%	28µM*	-13%	u	-1%
NNC(=S)Nc1ccc(S(=O)(=O)N2CCOCC2)cc1	u	1%	x	u	-10%	-18%
O=C1C(=O)N(Cc2ccco2)C(c2cccc(Cl)c2)/C1=C(\O)c1ccc2c(c1)OCCO2 (stereo not drawn)	79µM*	-14%	u	-22%	u	-27%
Cc1cc(C)n2nc(C(=O)Nc3nccs3)nc2n1	11µM*	27%	-9%	-5%	4%	-5%
CCNC(=S)N/N=C(\C)c1ccc2ccccc2c1	x	x	u	x	35µM*	x
CCC(=O)Nc1cc(C(=O)O)ccc1Sc1ccc(C)cc1	-11%	44%	u	-7%	-12%	-25%
COc1ccc(Cl)cc1S(=O)(=O)Nc1ncn[nH]1	-11%	50%	79µM*	u	1%	-9%
CCN(C(=O)COC(=O)C1CC1)c1c(N)n(Cc2ccccc2)c(=O)[nH]c1=O	-4%	23%	u	-13%	-5%	-6%
Cc1nc2c3cc(F)ccc3n(Cc3ccccc3F)c2s1	23%	-22%	-26%[59 µM]	u	50µM*	50µM*
Cc1cccc(N=C2NN=C(c3ccccc3F)CS2)c1C	-13%	24%	u	-3%	-28%	4%
CN(C)Cc1cccc([N+](=O)[O-])c1O	-21%[11.4 µM]	22%	50µM*	-7%	-17%	-7%
COC(=O)C1=CN(c2ccc(C(C)(C)C)cc2)C(N)=C(C#N)C1c1cccc2ccccc12 (stereo not drawn)	x	x	x	0%	x	x
CCc1ccc(Nc2ccc(S(=O)(=O)N3CCOCC3)cc2[N+](=O)[O-])cc1	11µM*	u	28µM*	-16%	11µM*	-4%
C[C@H](O)CN(C)C	x	x	-2%[12.7 µM]	x	x	14%
O=C(CSc1nnc(-c2ccc(OC(F)F)cc2)o1)NC(=O)NCc1ccco1	u	10%	u	-11%	50µM*	-25%
Nc1c(C(=O)NC2CC2)sc2nc3c(c(-c4ccco4)c12)CC/C3=C/c1ccco1	7.1µM*	14µM*	3.2µM*	u	0%	-27%
COc1ccc(-c2nsc(SCC(=O)NCc3ccc4c(c3)OCO4)n2)cc1	4%	50%	25µM*	-2%	-4%	-3%
COCCNc1ncnc2ccc(-c3cccc(OC)c3)cc12	x	x	10%[0.501 µM]	x	x	8%
Cc1ccc(C(C)C)c(OCCOCCN2CCNCC2)c1	-23%	5%	x	-2%	x	-1%
CN(CC(=O)Nc1cccc(F)c1)C(=O)CCc1nc2ccccc2c(=O)[nH]1	-18%	11%	45µM*	4%	12%	-11%
C[C@H](NC(=O)c1ccc(Cl)cc1)C(=O)OCn1nnc2ccccc2c1=O	u	27%	x	-9%	x	-6%
COc1ccc2oc(C(=O)OCC(=O)N(C)C3CCS(=O)(=O)C3)c(C)c2c1 (stereo not drawn)	-9%	12%	u	-9%	11%	-6%
CC(OC(=O)CCNS(=O)(=O)c1cccs1)C(=O)Nc1ccc(S(N)(=O)=O)cc1 (stereo not drawn)	8%	37%	-15%[12.7 µM]	0%	14%	-5%
SMILES	JMJD2A Tudor inh	HP1b chromo inh	G9a inh	PLK1 PBD inh	BAZ2B block	VDR inh
COC(=O)c1[nH]c(C)c(/C(O)=C2\C(=O)C(=O)N(CCN(C)C)C2c2ccccc2OC)c1C (stereo not drawn)	45µM*	18%	u	-15%	-34%	26%
CCOCCCNC(=O)/C(C#N)=C/c1cc(OC)c(O)c([N+](=O)[O-])c1	-23%	-17%	50µM*	-13%	u	-3%
CCOc1ccc2c(c1)C(NC(C)=O)C(=O)N2CCN1CCOCC1 (stereo not drawn)	14µM*	22%	16µM*	21µM*	10µM*	79µM*
Cn1nc(CC(=O)Nc2ccc3c(c2)OCCO3)c2ccccc2c1=O	-3%	30%	13%[12.7 µM]	-4%	0%	-3%
Cc1ccc(S(=O)(=O)N2CCOC2CNC(=O)C(=O)NCCCN2CCOCC2)cc1 (stereo not drawn)	-6%	31%	34%	1%	-15%	-8%
CC(OCc1ccccc1)C(NC(=O)OC(C)(C)C)C(=O)NC1COC2CC(n3cc(F)c(=O)[nH]c3=O)OC12 (stereo not drawn)	-7%	31%	x	x	x	-27%
COc1ccc(/C=C/c2cc(C(F)(F)F)[nH]c(=O)n2)cc1OC	-5%	29%	8%	-14%	-20%	u
CCOc1cc(/C=C2/C(=O)ON=C2C)ccc1O	-4%	4%	50µM*	-4%	-38%	u
Cc1cc(C)c2sc(N(CCN(C)C)C(=O)c3cc(Cl)sc3Cl)nc2c1	u	5%	45µM*	-4%	x	5%
Cc1c(NC(=O)CN(c2ccc(F)cc2)S(=O)(=O)c2ccccc2)c(=O)n(-c2ccccc2)n1C	-8%	24%	45µM*	-5%	u	0%
CCOc1cccc(NC(=O)C(Cc2cccs2)c2nn[nH]n2)c1 (stereo not drawn)	-1%	12%	56µM*	-7%	u	2%
COc1ccc(C2=NN(CC(=O)NCCc3ccc(OC)c(OC)c3)C(=O)CC2)cc1	-6%	21%	-29%[59 µM]	x	2%	14%
Cc1ccc(/C(O)=C2\C(=O)C(=O)N(CCCN3CCOCC3)C2c2ccccc2F)cc1 (stereo not drawn)	x	x	x	-9%	x	x
NC(=O)C[C@@H]1N[C@]2(C(=O)Nc3ccccc32)[C@@H]2C(=O)N(c3cc(C(F)(F)F)ccc3Cl)C(=O)[C@H]12	-19%	33%	50µM*	-1%	-2%	-9%
CCCCCc1cc(=O)oc2c(C(CCN3CCCC3)c3ccc4c(c3)OCO4)c(OC)cc(OC)c12 (stereo not drawn)	50µM*	-34%	x	x	x	-13%
COc1ccc(-c2cn(-c3ccccc3)nc2CO)cc1	-12%	31%	-6%	9%	7%	8%
Cc1nn(C)c(C)c1N1C(=O)c2cccc3c(N)ccc(c23)C1=O	9%	45%	-8%	2.7µM*	8%	-5%
O=C(N/N=C/c1c(O)ccc2ccccc12)C(=O)N1CCCC1	x	x	x	11%	x	x
Cc1[nH]c2ccccc2c1/C=N/NC(=O)CNC(=O)Cc1ccccc1	-25%	32%	71µM*	-15%	u	-18%
COc1cccc(NC(=O)COC(=O)CC(NC(N)=O)c2ccc(Cl)cc2)c1 (stereo not drawn)	-6%	45%	8%[12.7 µM]	-6%	4%	-1%
NC(=S)c1cc2cc(Cl)ccc2oc1=O	5%	4%	x	-9%	-11%	u
COc1ccc(C(C(=O)NC2CCCC2)N(CCCO)C(=O)c2snc(C(N)=O)c2N)cc1 (stereo not drawn)	u	86%	-4%	-17%	-14%	7%
COCCCn1c(SCC(=O)Nc2oc(C)c3c(C)n[nH]c(=O)c23)nc2ccccc2c1=O	-4%	19%	50µM*	-2%	-1%	4%
